Drawing on PubChem BioAssay (NCI), this text covers growth for 13 compounds.

Test systems include SK-MEL-2 melanoma; EKVX NSCLC; SN12C renal; UO-31 renal; TK-10 renal; ACHN renal; CAKI-1 renal; A498 renal; CCRF-CEM leukemia; MOLT-4 leukemia; SR leukemia; RPMI-8226 leukemia; OVCAR-8 ovarian; OVCAR-5 ovarian; SK-OV-3 ovarian; OVCAR-3 ovarian; HS 578T breast; NCI/ADR-RES ovarian; OVCAR-4 ovarian; IGROV1 ovarian.
Common to all, as to assay: NCI-60 one-dose screen, 48 h (100 = growth as untreated, 0 = no growth, -100 = all killed)
What all share (conditions): 10 µM unless noted

About 83,000 compounds went through this panel and 20% of them were active in at least one assay; those are over-represented in the sample as a whole.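 Step 1: grow cells in 96-well plates. Step 2: add test compound at a single concentration. Step 3: incubate 48 h. Step 4: record percent growth.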 Unmarked numbers belong to inactive results. Activity calls are given as the source filed them. Rule for the calls: active = growth percent below 10; inactive = the rest.

For the compound `COc1cc([N+](=O)[O-])cc(OC)c1OC`, the growth in the test with SK-MEL-2 melanoma is 114%; in the test on EKVX NSCLC, 104%; in the test with SN12C renal, 101%; in the test with UO-31 renal, 86.5%; with TK-10 renal, 106%; with ACHN renal, 119%. Also, the growth in the test on CAKI-1 renal was 89.5%; in the test on A498 renal it was 79.9%; in the test with CCRF-CEM leukemia, 105%; with MOLT-4 leukemia it was 103%; in the test with SR leukemia, 102%; in the test with RPMI-8226 leukemia it was 96%. For the same compound, the growth with OVCAR-8 ovarian was 109%; in the test with OVCAR-5 ovarian, 129%; in the test on SK-OV-3 ovarian, 118%; in the test on OVCAR-3 ovarian, 108%; with HS 578T breast, 107%; in the test with NCI/ADR-RES ovarian, 114%.
In the case of `c1coc(CNc2c3ccccc3nc3ccccc23)c1`, the growth in the test with SK-MEL-2 melanoma is 101%; in the test on EKVX NSCLC, 62.1%; in the test with SN12C renal, 53.5%; with UO-31 renal it was 39.5%; with TK-10 renal, 88.4%; in the test on ACHN renal, 26.2%. Further, the growth in the test on CAKI-1 renal was 41%; in the test with A498 renal, 20.1%; in the test with CCRF-CEM leukemia, 57.2%; in the test on MOLT-4 leukemia it was 27.2%; with SR leukemia, 34%; with RPMI-8226 leukemia it was 56.6%. In addition, the growth is 47.5% in the test with OVCAR-8 ovarian; 56.2% in the test on OVCAR-4 ovarian; 70.9% in the test with SK-OV-3 ovarian; 61.8% with IGROV1 ovarian; 96.9% in the test with OVCAR-3 ovarian; 84% in the test with HS 578T breast. In addition, in the test on NCI/ADR-RES ovarian, the growth is 44.8%.
In the case of `Cc1c(C(=O)Nc2ccccc2F)sc2c(=O)[nH]cnc12`, the growth in the test with SK-MEL-2 melanoma was 53.9%; in the test with EKVX NSCLC, 91%; with SN12C renal, 96.2%; in the test with UO-31 renal it was 74.6%; in the test on TK-10 renal, 90.8%; in the test on ACHN renal, 102%. Further, the growth in the test with CAKI-1 renal was 74.7%; in the test with A498 renal, 99.6%; with CCRF-CEM leukemia, 90.4%; in the test on MOLT-4 leukemia, 82%; in the test on SR leukemia, 28.5%; with RPMI-8226 leukemia it was 96.7%. Moreover, the growth was 97% in the test with OVCAR-8 ovarian; 97.5% in the test on SK-OV-3 ovarian; 93.7% in the test on OVCAR-3 ovarian; 98.2% with HS 578T breast; 66.2% with NCI/ADR-RES ovarian.
In the case of `COc1cccc(/C(C)=N/NC(=O)CSc2nc3ccccc3c(=O)n2CCc2ccc(S(N)(=O)=O)cc2)c1`, the growth with SK-MEL-2 melanoma was 30%; in the test with EKVX NSCLC, 96.9%; in the test on SN12C renal, 39.6%; in the test with UO-31 renal, 98.9%; in the test with TK-10 renal, 32.3%; with ACHN renal it was 85%. The growth is 70.5% in the test on CAKI-1 renal; 72.1% with A498 renal; 22.3% in the test with CCRF-CEM leukemia; 14.4% in the test on MOLT-4 leukemia; -1.96% (active) with SR leukemia; 4.78% (active) in the test with RPMI-8226 leukemia. Moreover, the growth is 7.61% (active) with OVCAR-8 ovarian; -7.35% (active) in the test with OVCAR-4 ovarian; 43.7% with SK-OV-3 ovarian; 77.1% with IGROV1 ovarian; 20% in the test on OVCAR-3 ovarian; 29.8% in the test on HS 578T breast. Moreover, the growth with NCI/ADR-RES ovarian is 74.7%.
On to `C[C@H](NC(=O)c1snnc1C1CC1)c1c(F)cccc1Cl`, for which the growth in the test with SK-MEL-2 melanoma was 108%; in the test with EKVX NSCLC it was 115%; in the test on SN12C renal it was 104%; with UO-31 renal, 94%; in the test on TK-10 renal it was 129%; with ACHN renal, 92.1%. In addition, the growth with CAKI-1 renal is 115%; with A498 renal, 96.4%; in the test on CCRF-CEM leukemia, 110%; with MOLT-4 leukemia it was 101%; in the test with SR leukemia, 149%; with RPMI-8226 leukemia, 130%. Besides, the growth in the test on OVCAR-8 ovarian is 104%; with OVCAR-4 ovarian, 110%; in the test with IGROV1 ovarian, 113%; in the test with OVCAR-3 ovarian, 114%; in the test with HS 578T breast, 100%; in the test with NCI/ADR-RES ovarian, 97.8%.
As for `CC(SC(C)C(=O)N/N=C/c1cccc(Cl)c1)C(=O)N/N=C\c1cccc(Cl)c1` (configuration not stated), the growth with SK-MEL-2 melanoma was 95.8%; in the test with EKVX NSCLC, 94.9%; in the test on SN12C renal, 63.9%; in the test on UO-31 renal it was 90.2%; in the test with TK-10 renal it was 105%; in the test on ACHN renal it was 44%. Also, the growth in the test with CAKI-1 renal is 91.6%; in the test with A498 renal, 102%; in the test on CCRF-CEM leukemia, 48.6%; in the test with MOLT-4 leukemia, 68.3%; with SR leukemia, 15.8%; in the test on RPMI-8226 leukemia it was 64.4%. The growth in the test with OVCAR-8 ovarian is 68.1%; in the test with OVCAR-4 ovarian, -11.1% (active); in the test on SK-OV-3 ovarian, 90.5%; with IGROV1 ovarian, 70.3%; with OVCAR-3 ovarian it was -30.2% (active); in the test on HS 578T breast, 86%. The growth with NCI/ADR-RES ovarian was 94.5%.
With `c1csc(-c2cnc3nonc3n2)c1`, the growth in the test on SK-MEL-2 melanoma is 105%; with EKVX NSCLC, 101%; in the test on SN12C renal it was 86.7%; in the test on UO-31 renal, 66.5%; in the test with TK-10 renal, 128%; in the test with ACHN renal, 85.7%. The growth in the test on CAKI-1 renal is 90.3%; in the test on A498 renal it was 88.1%; in the test on CCRF-CEM leukemia it was 79.7%; in the test on MOLT-4 leukemia it was 78.9%; in the test on SR leukemia, 39.3%; in the test with OVCAR-8 ovarian, 79.2%. For the same compound, the growth was 107% with OVCAR-5 ovarian; 89.5% with OVCAR-4 ovarian; 92.7% in the test on SK-OV-3 ovarian; 76.9% in the test with IGROV1 ovarian; 84.2% in the test on OVCAR-3 ovarian; 92.5% with HS 578T breast. Moreover, the growth in the test on NCI/ADR-RES ovarian was 95%.
As to `CCN1C(=O)C(C)C=C(C)C=C1C` (configuration not stated), the growth with SK-MEL-2 melanoma was 102%; in the test with EKVX NSCLC, 114%; with SN12C renal, 112%; in the test on UO-31 renal, 86.8%; in the test with TK-10 renal, 105%; in the test on ACHN renal, 102%. Besides, the growth with CAKI-1 renal is 107%; in the test with A498 renal, 112%; in the test with CCRF-CEM leukemia, 102%; with MOLT-4 leukemia, 92.4%; in the test with SR leukemia it was 110%; with RPMI-8226 leukemia, 115%. Besides, the growth is 102% in the test on OVCAR-8 ovarian; 119% in the test on OVCAR-4 ovarian; 106% with SK-OV-3 ovarian; 106% in the test with IGROV1 ovarian; 92.6% in the test on OVCAR-3 ovarian; 102% with HS 578T breast. Further, the growth with NCI/ADR-RES ovarian is 119%.
Turning to `CC(C)[C@@]12C[C@@H](OC(=O)[C@H]3CO3)[C@@](C)(O1)[C@@H]1CC[C@@H](C)[C@H]1[C@@H]2OC(=O)/C=C/c1ccccc1`, the growth was 82.4% with SK-MEL-2 melanoma; 71.9% in the test on EKVX NSCLC; 52.5% with SN12C renal; -8.95% (active) in the test on UO-31 renal; 103% in the test on TK-10 renal; 23.5% in the test on ACHN renal. Further, the growth was 46.6% in the test on CAKI-1 renal; -61.1% (active) in the test with A498 renal; 81.9% in the test with CCRF-CEM leukemia; 72.8% in the test with MOLT-4 leukemia; 69.4% in the test on SR leukemia; 72.7% in the test on RPMI-8226 leukemia. The growth with OVCAR-8 ovarian was 11.1%; in the test on OVCAR-4 ovarian, 92%; in the test on SK-OV-3 ovarian, 76.5%; with IGROV1 ovarian, 85.7%; with OVCAR-3 ovarian it was 87%; with HS 578T breast, -23.9% (active). Moreover, in the test with NCI/ADR-RES ovarian, the growth was 31.1%.
Consider `COc1ccccc1-[n+]1cc(-c2ccc(-c3ccccc3)cc2)n2c1CCCCC2`, for which the growth is -27% (active) with SK-MEL-2 melanoma; 9.1% (active) in the test with EKVX NSCLC; 0.949% (active) in the test on SN12C renal; 74.7% in the test with UO-31 renal; 7.69% (active) with TK-10 renal; 32.5% in the test on ACHN renal. Besides, the growth in the test on CAKI-1 renal is 72.6%; in the test with A498 renal it was 9.77% (active); in the test with CCRF-CEM leukemia it was 17.2%; in the test on MOLT-4 leukemia it was 9.4% (active); with SR leukemia it was 8.54% (active); in the test with RPMI-8226 leukemia, -14.7% (active). Also, the growth was 2.74% (active) with OVCAR-8 ovarian; 20.2% with OVCAR-4 ovarian; -18.1% (active) in the test with SK-OV-3 ovarian; 16.6% in the test with IGROV1 ovarian; 9.07% (active) with OVCAR-3 ovarian; 22.1% in the test on HS 578T breast. For the same compound, in the test with NCI/ADR-RES ovarian, the growth was 86.9%.
Regarding `CCCCOc1nc2ccccc2cc1/C=C/c1cc(/C=C/c2cc3ccccc3nc2OCCCC)n(-c2ccccc2)n1`, the growth in the test with SK-MEL-2 melanoma was 101%; with EKVX NSCLC, 105%; with SN12C renal it was 95.3%; with UO-31 renal, 75.2%; in the test on TK-10 renal, 119%; in the test with ACHN renal, 103%. Further, the growth in the test on CAKI-1 renal is 88.3%; with A498 renal it was 95.9%; with CCRF-CEM leukemia it was 101%; with MOLT-4 leukemia, 99%; in the test with SR leukemia, 98.7%; in the test on OVCAR-8 ovarian, 95.9%. The growth is 102% in the test with OVCAR-5 ovarian; 109% in the test on OVCAR-4 ovarian; 92.6% in the test on SK-OV-3 ovarian; 97.9% in the test on IGROV1 ovarian; 107% in the test on OVCAR-3 ovarian; 87.6% in the test with HS 578T breast.
With `COC(=O)C(Br)(C(=O)OC)C(Br)C(Br)C(Br)c1ccccc1` (configuration not stated), the growth in the test with SK-MEL-2 melanoma is 83.6%; with EKVX NSCLC it was 105%; in the test with SN12C renal, 96.7%; in the test on UO-31 renal, -8.98% (active); with TK-10 renal, -45.2% (active); with ACHN renal it was -70% (active). Further, the growth in the test on CAKI-1 renal was -69.6% (active); in the test on A498 renal it was 101%; in the test with CCRF-CEM leukemia, 0.438% (active); in the test on MOLT-4 leukemia, 50.1%; with SR leukemia it was 47.6%; with RPMI-8226 leukemia, 106%. Further, the growth in the test with OVCAR-8 ovarian was 73.1%; in the test with OVCAR-4 ovarian, 83.6%; with SK-OV-3 ovarian, 102%; in the test with IGROV1 ovarian it was 39.1%; in the test with OVCAR-3 ovarian it was -37% (active); in the test with HS 578T breast, 114%. Also, in the test with NCI/ADR-RES ovarian, the growth was 104%.
In the case of `CN1C(=O)N(C)C2C1NN=c1s/c(=C\c3ccc(Br)cc3)c(=O)n12` (configuration not stated), the growth is 52.7% in the test with SK-MEL-2 melanoma; 50% with EKVX NSCLC; 50.2% with SN12C renal; 53.4% in the test on UO-31 renal; 60.4% with TK-10 renal; 43.2% with ACHN renal. In addition, the growth was 38.6% with CAKI-1 renal; 20.2% in the test with A498 renal; 10.3% in the test with CCRF-CEM leukemia; 40.3% in the test with MOLT-4 leukemia; 13.5% with SR leukemia; 33.7% with OVCAR-8 ovarian. Besides, the growth was 56.8% in the test with OVCAR-5 ovarian; 61.6% with OVCAR-4 ovarian; 29.5% with SK-OV-3 ovarian; 48.1% in the test on IGROV1 ovarian; 0.921% (active) in the test on OVCAR-3 ovarian; 11.6% in the test with HS 578T breast. For the same compound, in the test on NCI/ADR-RES ovarian, the growth was 17%.
